# Screening data: PubChem BioAssay, National Center for Advancing Translational Sciences (NCATS)
# TDP1 cell CPT: DT40-hTDP1 cell growth loss with CPT | Potency, µM (titrated, usually from 46.2 µM), inactives show at the highest dose activity change, negative = growth inhibition, hits mostly inhibitors | AID 686979 | chicken DT40 Tdp1-/-;hTDP1 cells + 20 nM CPT, ATP luminescence, 48 h | actives 12% (n = 420,000); note: nearly all actives have a fitted effect of over 55% in size
#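 Chicken DT40 Tdp1-/- cells complemented with human TDP1, 400 cells/well, exposed to compounds plus 20 nM camptothecin for at least 48 h at 37 C; viability read as ATP content by CellTiter-Glo luminescence.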
# RORgamma inh: blocks mouse ROR gamma transcriptional activity | P51450 | actives 5.4% (n = 310,000) | Drosophila S2 Gal4-RORgamma UAS-luciferase reporter, 20 h | AID 2551 | Potency, µM (top dose mostly 53.6 µM), inactives show at the highest dose activity change, negative = inhibition, actives largely listed as inhibitors; note: nearly all actives have a fitted effect of over 60% in size
# Target sequence (P51450 whole entry, looked up, the tested form may be a part): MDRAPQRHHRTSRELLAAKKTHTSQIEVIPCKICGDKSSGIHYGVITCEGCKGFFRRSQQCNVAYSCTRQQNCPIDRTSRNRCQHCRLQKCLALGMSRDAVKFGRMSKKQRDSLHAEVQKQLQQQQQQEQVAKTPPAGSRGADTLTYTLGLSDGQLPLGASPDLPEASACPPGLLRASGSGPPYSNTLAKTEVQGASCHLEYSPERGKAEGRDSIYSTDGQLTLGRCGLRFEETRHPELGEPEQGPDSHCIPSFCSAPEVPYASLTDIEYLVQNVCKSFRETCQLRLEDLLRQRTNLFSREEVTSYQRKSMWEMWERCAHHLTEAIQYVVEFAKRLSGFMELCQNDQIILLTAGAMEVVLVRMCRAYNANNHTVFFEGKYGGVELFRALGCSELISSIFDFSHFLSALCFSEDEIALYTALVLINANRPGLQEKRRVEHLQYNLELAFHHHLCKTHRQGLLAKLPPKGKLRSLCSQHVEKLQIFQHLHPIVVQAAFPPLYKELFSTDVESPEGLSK
#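 Stable Schneider cell line, Gal4 DNA-binding domain fused to ROR gamma, UAS-luciferase. Cmpd 1 hr RT → CuSO4 700 uM final → 20 hr RT → luciferase reagent 10 min → luminescence.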
# TDP1 block: inhibitors of human tyrosyl-DNA phosphodiesterase TDP1; Q9NUW8; recombinant TDP1, AlphaScreen DNA substrate cleavage; Potency, µM (series often up to 130 µM), without a hit: at the highest dose activity change, negative = inhibition, most hits filed as inhibitors; actives 0.28% (n = 350,000); AID 485290; note: nearly all actives have a fitted effect of over 40% in size
#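 Compounds were preincubated with Tdp1 (1 nM final) for 15 min at room temperature before substrate (15 nM final) started a 5 min reaction; beads (10 ug/ml final) were then added for 10 min before AlphaScreen detection.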
# TDP1 cell noCPT: qHTS for Inhibitors of human tyrosyl-DNA phosphodiesterase 1 (TDP1): qHTS in cells in absence of CPT. actives 15% (n = 420,000). AID 686978, 2013. Potency, µM (top dose mostly 46.2 µM), for the others: at the highest dose activity change, negative = growth inhibition, actives largely listed as inhibitors. DT40 Tdp1-/- hTDP1 cells, no CPT, ATP luminescence, 48 h; note: nearly all actives have a fitted effect of over 55% in size
#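 Cells were dispensed at 400 per well, compounds added by pin tool, plates incubated ≥48 hr at 37 °C, then CellTiter-Glo added for 30 min at room temperature before luminescence reading. Line: DT40 Tdp1-/- complemented with hTDP1; camptothecin omitted.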
# Gal4-VP16 FLuc: Gal4-VP16 reporter inhibition counter-screen; actives 3.5% (n = 310,000); AID 2546; Drosophila S2 Gal4-VP16 UAS-luciferase, luminescence, 20 h; Potency, µM (doses to about 53.6 µM), without a hit: top-dose activity, negative = inhibition, actives largely listed as inhibitors;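 note: Gal4-VP16 expression switched on by copper sulfate through the metallothionein promoter; nearly all actives have a fitted effect of over 50% in size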
# * = called active by the depositor; ? = inconclusive; · = not tested or not shown; ! = repeats disagree; [ ] = another dose, or the depositor's remark. The list is not random: actives were taken first. Their share in the collection is about 19%. Calls come from the whole dose curve; as a rule, active = well fitted curve in the direction sought with a large enough effect; inconclusive = small, poorly fitted or top-dose-only effect, or another doubt; inactive = no such curve, though single readings can be large; an effect the other way counts as inactive or inconclusive. % is set by controls: 0 for no effect and ±100 for the full control effect; potency is the fitted concentration of half-maximal effect.
SMILES,TDP1 cell CPT,RORgamma inh,TDP1 block,TDP1 cell noCPT,Gal4-VP16 FLuc
CCCCCCn1c(=O)c(C(=O)Nc2nc(CC(=O)OCC)cs2)c(O)c2ccccc21,3.66µM*,-17.6%,5.0%,3.66µM*,-6.9%
CN1CCC2(CC1)CCN(C(=O)c1ccco1)CC2,14.6%,-1.0%,·,-0.6%,1.3%
C#C[C@]1(O)CCC2C3C(=O)C=C4C(Cl)=CCC[C@]4(C)C3CC[C@@]21C (some centres undefined),16.4µM*,·,·,10.3µM*,·
CCOc1ccc(S(=O)(=O)NCCc2sc3nc(-c4ccc(C)cc4)nn3c2C)cc1,?,·,5.2%,?,·
CCN(CC)c1ccc(N=Cc2c(O)n(-c3ccc(Cl)cc3)c(=O)[nH]c2=O)cc1,20.6µM*,0.0%,0.0%,?,-3.2%
COC1CCC(OC2CC(C3(C)CCC4(CC(O)C(C)C(C(C)/C=C(\C)C(=O)C(C)CC(C)C(=O)O)O4)O3)OC3(OC(C4OC(O)(CO)C(C)CC4C)CC3C)C2C)OC1C (centres undefined),0.146µM*,·,·,0.146µM*,·
NC(Cc1ccc(O)cc1)C(=O)NN=Cc1ccc(N(CCCl)CCCl)cc1 (centres undefined),8.2µM*,·,·,13µM*,·
CC12CCC3C(CC=C4CC(O)CCC43C)C1C/C(=C\c1cccc(F)c1)C2=O (centres undefined),?,?,-2.7%,14.6µM*,-27.8%
COc1ccc(N2CCN(C(CNC(=O)Oc3ccccc3)c3cccnc3)CC2)cc1 (centres undefined),-7.9%,-3.2%,5.3%,-24.9%,-11.3%[0.365 µM]
COc1ccccc1CN1CCN(Cc2ccc(Cl)cc2)CC1,-19.8%,-4.3%,-2.5%,20.6µM*,-8.6%
Cc1cccc(CN2CCN(Cc3ccc(Cl)cc3)CC2)c1,?,-51.5%,-3.5%,20.6µM*,-15.5%
Cc1ccccc1S(=O)(=O)N(C)C[C@@H]1OCc2ccccc2-c2c(n(C)c3ccccc23)C(=O)N([C@H](C)CO)C[C@@H]1C,16.4µM*,·,·,20.6µM*,·
CS(=O)(=O)c1ccc(C2=C(CNC(=O)c3cccs3)[C@H]3CC[C@@H](C2)N3Cc2ccco2)cc1,-4.3%,·,·,-12.7%,·
CCN(CC)C(=O)c1ccc(NC(=O)CNC(C)c2cccc3ccccc23)cc1 (centres undefined),-18.6%,38.3%,5.8%,?,-8.6%
Cc1[nH]n(-c2ccccc2)c(=O)c1C(C[N+](=O)[O-])c1ccccc1Cl (centres undefined),20.6µM*,7.1%,11.9%,29.1µM*,14.4%
CC1CN(c2ccccc2)NC1=O (centres undefined),13µM*,-6.3%,-3.5%,?,-2.8%
C=CCn1c(O)c(/C=C2/C=c3ccccc3=N2)c(=O)[nH]c1=S,4.0%,35.0%[1.91 µM],·,?,?
CC(C)C(=O)Nc1ccc(N2CCN(C)CC2)c(F)c1,0.9%,3.7%,2.7%,2.3%,7.9%[10 µM]
COc1ccc(OC(=O)N(C)C[C@H]2OCc3cnnn3CCCC(=O)N([C@H](C)CO)C[C@@H]2C)cc1,3.8%,·,·,-5.5%,·
CCOC(=O)C1(CCOc2ccccc2)CCN(Cc2ccc(C)s2)CC1,?,28.0%,4.7%,7.31µM*,?
O=C1NC(=O)N(c2ccccc2)C(=O)/C1=C\C=C\c1ccccc1,2.06µM*,?,2.9%,2.59µM*,10µM*
CC(C)C(=O)Nc1ccc([N+](=O)[O-])c(C(F)(F)F)c1,13.3µM*,?,-2.8%[56.1 µM],13µM*,?
COc1cccc(C(c2nnnn2C2CCCC2)N2CCC3(CC2)C(=O)NCN3c2ccccc2)c1OC (centres undefined),?,·,·,14.6µM*,·
Cc1ccccc1-n1c(O)c(C=Nc2ccc(N(C)C)cc2)c(=O)[nH]c1=O,23.1µM*,-33.4%,0.5%,18.4µM*,19.5%
CN1[C@@H]2CC[C@H]1CC(OC1c3ccccc3CCc3ccccc31)C2 (some centres undefined),8.2µM*,13.5%[16.9 µM],3.0%[56.1 µM],2.59µM*,7.7%[17 µM]
SMILES,TDP1 cell CPT,RORgamma inh,TDP1 block,TDP1 cell noCPT,Gal4-VP16 FLuc
C=C1C([C@@H](O)C[C@H](C)C2O[C@@]3(CCCCO3)CC[C@H]2C)OC2CC[C@@]3(CC[C@@H](/C=C/[C@@H](C)C4CC(C)=C[C@]5(O4)O[C@H](C[C@@](C)(O)C(=O)O)CCC5O)O3)OC2[C@@H]1O (some centres undefined),0.013µM*,·,9.8%,0.0104µM*,·
CCOC(=O)[C@]12Cc3cc4ccccc4cc3[C@H]1N(Cc1ccccc1)C(=O)c1cc(OC)ccc12,8.2µM*,·,·,6.51µM*,·
COC(=O)C1=C(c2ccc(F)cc2OCc2ccccc2)C[C@@H]2CC[C@H]1N2C(=O)NCc1ccc2c(c1)OCO2,?,·,-0.2%,?,·
COc1ccc(/C=C/c2nc(-c3ccccc3O)n(-c3ccccc3)n2)cc1OC,10.3µM*,·,·,10.3µM*,·
CCCCOCCCn1c(N)c(C(=O)OC(C)COC)c2nc3ccccc3nc21 (centres undefined),?,?,1.0%[56.1 µM],?,?
Cn1cnc([N+](=O)[O-])c1Sc1ccc([N+](=O)[O-])cc1,3.66µM*,11.2µM*,6.0%,5.17µM*,?
CC(C)c1ccc(N2C(=O)CC(=O)NC2=O)cc1,-3.8%,11.5%,·,10.5%,1.5%
O=C(O)c1ccccc1NC(=O)N1C[C@H]2C[C@@H](C1)c1cccc(=O)n1C2,14.3%,-22.9%,·,7.4%,2.5%
COC(=O)C1=C(c2ccc(C(C)=O)cc2)C[C@@H]2CC[C@H]1N2C,-1.5%,·,0.0%,-3.1%,·
O=C(Cc1ccccc1)N1CCN(C2CCCC2)CC1,-2.8%,-2.3%,-2.2%,-13.1%,-11.3%
CCC(=NCCCN(CC)CC)c1c(O)n(-c2ccccc2)c(=O)[nH]c1=O,0.1%,-10.8%,-3.1%,1.6%,4.9%
CCOC(=O)c1c(N)n(CCN2CCCCC2)c2nc3ccccc3nc12,-16.6%,7.7%,4.2%,-27.4%,7.0%
Cc1cc(OC(=O)N2CCCCC2)c(C(C)C)cc1[N+](C)(C)C,?,0.4%,8.2%,?,-11.7%
Cc1cc2oc(=O)cc(-c3cc4ccccc4o3)c2cc1OC(=O)N(C)C,14.6µM*,-18.8%,0.2%,?,-6.0%
C[C@@H](Cc1ccccc1)NCCC(c1ccccc1)c1ccccc1,?,-10.1%[16.9 µM],4.8%[56.1 µM],6.4µM*,-5.0%[17 µM]
COc1ccc(-n2nc(C(=O)NCC(=O)N3CCC4(CC3)OCCO4)c3ccccc3c2=O)c(OC)c1,-12.0%,6.31µM*,-12.8%,-17.9%,10µM*
Cc1ccc(-c2nc(CN3C(=O)CN=C(c4ccccc4)c4cc(Cl)ccc43)c(C)o2)cc1,?,·,5.7%,?,·
COC[C@H]1OC(=O)c2coc3c2[C@@]1(C)C1=C(C3=O)C2CCC(=O)[C@@]2(C)C[C@H]1OC(C)=O (some centres undefined),1µM*,?,11.8%[56.1 µM],0.631µM*,?
COC(=O)C(c1ccccc1)C1CCCCN1 (centres undefined),-19.0%,9.7%,17.2%,2.8%,-7.0%
COc1ccc(C2C3C=CC(C3)C2C(=O)O)cc1 (centres undefined),-10.9%,·,·,-8.0%,·
NCCc1c[nH]c2ccc(F)cc12,·,-9.1%,6.2%,·,3.4%
C[C@@H]1CN([C@H](C)CO)C(=O)c2c(c3ccccc3n2C)-c2ccccc2CO[C@@H]1CN(C)Cc1ccc(O)cc1,20.6µM*,·,·,14.6µM*,·
